Assay results from the supplement of paper PMC3334620.
Over roughly 33,000 sequences, “E-score (-0.5 to 0.5)” has its median near -0.01; the highest 2% begin near 0.26. Many of the other results were omitted from the sample, so the highest values are more common in it than they were.

Biological target: Ste12 (UniProt P13574)
Assay: PBM E-score (8-mer binding enrichment) (E-score (-0.5 to 0.5)); higher = stronger / more preferred TF binding
Settings: protein concentration: 200 nM; construct: GST-DNA-binding domain
Protocol: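 Universal 'all 10-mer' protein binding microarrays (Agilent AMADID 015681) probed with GST-tagged S. cerevisiae TFs (full-length or DBD) made by in vitro transcription/translation (PURExpress), about 100-200 nM. Bound TF was detected with fluorescent anti-GST. Each ungapped 8-mer (which stands for itself and its reverse complement) is scored by the PBM enrichment score (E-score), a modified Wilcoxon-Mann-Whitney statistic from -0.5 to +0.5, computed with the Universal PBM Analysis Suite. Scale: above 0.35 generally sequence-specific binding.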

Sequence of UniProt P13574 (P13574 whole entry): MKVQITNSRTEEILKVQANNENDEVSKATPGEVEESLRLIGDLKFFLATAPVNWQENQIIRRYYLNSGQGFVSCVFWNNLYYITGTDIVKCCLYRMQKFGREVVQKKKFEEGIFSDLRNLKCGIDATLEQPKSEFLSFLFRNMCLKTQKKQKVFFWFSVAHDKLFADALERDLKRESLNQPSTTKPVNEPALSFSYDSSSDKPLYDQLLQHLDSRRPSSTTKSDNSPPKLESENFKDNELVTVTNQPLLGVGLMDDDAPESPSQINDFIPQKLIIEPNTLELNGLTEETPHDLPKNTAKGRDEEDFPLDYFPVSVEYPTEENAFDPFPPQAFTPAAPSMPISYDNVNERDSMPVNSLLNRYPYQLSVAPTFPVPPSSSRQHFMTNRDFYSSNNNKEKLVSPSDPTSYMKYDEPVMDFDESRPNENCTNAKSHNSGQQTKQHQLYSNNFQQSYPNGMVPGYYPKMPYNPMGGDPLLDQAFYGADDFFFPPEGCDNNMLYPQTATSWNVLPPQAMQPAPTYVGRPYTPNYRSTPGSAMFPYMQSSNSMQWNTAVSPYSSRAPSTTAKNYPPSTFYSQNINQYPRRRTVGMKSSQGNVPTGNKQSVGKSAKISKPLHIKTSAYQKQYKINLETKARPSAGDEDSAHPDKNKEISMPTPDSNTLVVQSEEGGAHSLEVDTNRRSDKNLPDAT

Row | Sequence | PBM E-score
1 | TGCGTCAA | 0.0654
2 | CGACCTGC | -0.0774
3 | AGGGGCGA | 0.165
4 | ATCTAAAA | 0.285
5 | GCTGAAAC | 0.485
6 | CTTTTAAA | 0.255
7 | CAAAAAGA | 0.178
8 | CCCATCAG | -0.193
9 | CGCGCGCA | 0.208
10 | GGGTGAAA | 0.315
11 | ACAAAATA | 0.0836
12 | AGTTTTAG | 0.12
13 | GTTTTTAA | 0.261
14 | TAATTCTA | 0.267
15 | CTGTGAAC | -0.0759
16 | GATAAAAA | 0.277
17 | AAACGTGG | 0.0452
18 | AATAAGAA | 0.276
19 | AGGAGGGC | -0.081
20 | CTCTTATA | 0.267
21 | CATAAAAA | 0.175
22 | ACATAGGA | -0.0111
23 | ATTATCCA | 0.0202
24 | GCCAGGTA | -0.127
25 | ATTTTTGA | 0.298

Row | Sequence | PBM E-score
26 | CTCGACTA | 0.0414
27 | TCCTAAGA | -0.00559
28 | ACTGGGCC | -0.244
29 | ATCCGAAA | 0.185
30 | AGTAGGAG | -0.119
31 | AACAATAG | 0.0913
32 | ATACACAC | -0.0713
33 | CTTGAGAC | 0.158
34 | CGCCAATA | 0.036
35 | AGATGTGA | 0.262
36 | GTCGAAAC | 0.128
37 | AGCACAAT | -0.16
38 | GTCGCTGA | 0.0069
39 | ACTGGTCT | -0.117
40 | GTGATAAA | 0.131
41 | CAGAAAAC | 0.133
42 | GCGGGGGA | -0.143
43 | CCCAGGTC | -0.207
44 | ATTAATCG | 0.273
45 | TAACGCGA | 0.0877
46 | CTCAAACC | 0.0438
47 | GGTTTAAA | 0.211
48 | CAGTTTCC | 0.0749
49 | TAGTGAAA | 0.324
50 | GAATGAGA | -0.00579

Row | Sequence | PBM E-score
51 | ATGCTCCA | 0.0506
52 | CGAAAAAA | 0.308
53 | ATTCCCTG | 0.0875
54 | AAAACATG | 0.324
55 | GTGAACGA | 0.047
56 | GCGATGCA | -0.234
57 | CAAAAGCG | 0.14
58 | ATTAATAG | 0.283
59 | GCCCCACC | 0.266
60 | CACTTCAG | -0.198
61 | CTCCTGGA | -0.166
62 | TAATTAGA | 0.161
63 | CCCCTCCA | 0.246
64 | ATTTGAGA | 0.126
65 | ACCCACCT | 0.0687
66 | ACGCCCAC | 0.117
67 | ATTTTGTA | 0.16
68 | AGTAGAAC | -0.0785
69 | GGCCAAAA | 0.0718
70 | GCATTAAA | 0.111
71 | TCCACAAA | 0.14
72 | CAGTTTAC | -0.053
73 | CTCCAGAA | -0.152
74 | ACTAGTCC | -0.104
75 | GTGTAGGA | 0.0365

Row | Sequence | PBM E-score
76 | CAAACCCA | 0.262
77 | GGCGTGGA | -0.0873
78 | CCCTTCAC | -0.0106
79 | GGAAGGGA | -0.106
80 | CAGACCCG | 0.0234
81 | ACGTTACA | 0.164
82 | GACCGATA | -0.00126
83 | CCATCAAC | -0.144
84 | CGATCTCC | -0.108
85 | AAAAGTTT | 0.283
86 | GAAAACGA | -0.0839
87 | ACTCCTAA | -0.0995
88 | CCCTCCCG | 0.0504
89 | TGTAACAA | 0.333
90 | AAAACGCT | 0.0239
91 | CGTAAACA | 0.186
92 | CCCGTCTA | -0.125
93 | CTGTAACA | 0.268
94 | GCCTCCCC | 0.305
95 | AGTATAAA | 0.228
96 | ACCCTCCT | -0.00559
97 | ATTCGTAA | 0.166
98 | ATGATAAT | 0.13
99 | CGCCGGCC | -0.00587
100 | CTAACAAA | 0.0819

Row | Sequence | PBM E-score
101 | ATTAAAAC | 0.313
102 | CCGCGGCC | 0.174
103 | GTTGAAAA | 0.206
104 | AGTCCATC | -0.306
105 | CCCCGGGG | -0.186
106 | CACTGAAA | 0.322
107 | ATGCGCAT | 0.0672
108 | AACAGCAG | 0.0314
109 | AGCTGATG | 0.129
110 | TCCGATCA | 0.0466
111 | CATGAAGA | -0.0377
112 | CTCAACGC | -0.0089
113 | GTGTGTCA | 0.321
114 | GAAACGAC | 0.317
115 | GAGCTGGC | -0.0837
116 | AATAAGAG | 0.0566
117 | TAACGATA | 0.138
118 | AATGAAAT | 0.231
119 | ATAGCAGA | -0.0552
120 | AAAACAAA | 0.293
121 | CTTTGTTA | 0.219
122 | ATAACTAT | 0.0787
123 | CGTCACCC | 0.0725
124 | AACTCTCC | -0.129
125 | GGTTGTAA | 0.0372

Row | Sequence | PBM E-score
126 | GTAAAAAA | 0.217
127 | GGCTACCC | -0.285
128 | CGATGAAA | 0.289
129 | GAGATCTC | -0.14
130 | AGCAAACC | 0.194
131 | AACTTATT | 0.333
132 | AGCGTTTA | -0.122
133 | ATGTTACA | 0.297
134 | CGATGAAC | 0.124
135 | ATTGAAAA | 0.352
136 | CATTAATA | 0.251
137 | CCCGCGGG | 0.0996
138 | CTGAACGA | -0.167
139 | GACTACAA | -0.102
140 | AAAAGTTG | 0.127
141 | CAATTGAA | 0.187
142 | CCCGAAAC | 0.303
143 | ATGTTCTC | -0.124
144 | CCCCGTAC | -0.0713
145 | ACTTGAAT | 0.0108
146 | ACTATGCG | 0.0582
147 | CGGGTTAC | 0.0422
148 | CTCAACTC | 0.141
149 | CAACGCGG | -0.0344
150 | CCCTGAAA | 0.181

Row | Sequence | PBM E-score
151 | AAGGTTCT | 0.0379
152 | AGGCTCGG | -0.112
153 | ATAGCCTG | -0.0913
154 | ATAATTTG | 0.212
155 | TAACAATA | 0.239
156 | CCATATCC | 0.0086
157 | ACAGAATG | 0.0528
158 | AAATATTC | 0.14
159 | CCTTTCCC | -0.0368
160 | CCTCTTTC | -0.0876
161 | CACGAAAC | 0.266
162 | ATGTGCTG | 0.133
163 | AACAAATG | 0.176
164 | CCAACGCG | -0.107
165 | AACAACTA | -0.00598
166 | TGATCAAA | 0.156
167 | GAAAAAAA | 0.369
168 | AAAGGTTC | -0.154
169 | ACGGAAAA | 0.177
170 | CTGTGAAA | 0.322
171 | TTTCAAAA | 0.343
172 | GCCACGAC | 0.0374
173 | GTTTGATA | 0.301
